# Sampled rows, rich in hits. Any-hit rate of the full collection: about 4.1%.
# Jurkat NFkB inh – inhibitors of induced NF-kB luciferase reporter, primary screen, TCR NF-kB activation inhibitor project, cell-based, luminescence, uHTS; actives 0.53% (n = 330,000); AID 435003, 2010; Jurkat, PMA/ionomycin-induced NF-kB luciferase reporter; inhibition, % at 4 µM; in the data active means inhibition above about 50%
# Mdm2-MdmX inh – inhibitors of human Mdm2-MdmX association, primary screen, cell-based, luminescence, split luciferase, SaOS-2, uHTS | Protein Mdm4 (Homo sapiens) + E3 ubiquitin-protein ligase Mdm2 (Homo sapiens), … | SaOS-2 split-luciferase Mdm2/MdmX complementation | actives 3% (n = 330,000) | AID 485346, 2010 | inhibition, % at 8 µM;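 active means inhibition of at least 50% at 8 µM in the primary screen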
# KLF5 inhibitor – KLF5 expression inhibitors, primary screen, DLD-1 cells, luminescence; inhibition, % at 5 µM; DLD-1 KLF5 promoter-luciferase reporter; AID 1700, 2009; actives 0.23% (n = 290,000);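 active means inhibition above a per-plate limit of that plate's mean compound inhibition plus 3 SD, cut at about 60% in these data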;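 further: 0% = DMSO wells and 100% = LY294002 at 200 µM; higher means less KLF5 promoter-driven luciferase light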
# 697 NFkB inh – inhibitors of PMA/ionomycin-induced NF-kB reporter, 697 cells, primary screen, B-cell NF-kB inhibitor project, cell-based, luminescence, uHTS | 697 B-cell NF-kB luciferase reporter, 16 h | inhibition, % at 4 µM | actives 0.33% (n = 330,000); in the data active means inhibition above about 35%
# aSyn 5UTR inh – MLPCN primary screen, SNCA 5' untranslated region | alpha-synuclein 5'UTR reporter, inhibitor activity | inhibition, % (tested at 7.5 µM) | actives 0.82% (n = 300,000) | AID 1813, 2009; in the data active means inhibition above about 60%; inconclusive means no clear call, values can overlap the other calls;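 further: H4 neuroglioblastoma cells stably carrying SNCA 5'UTR luciferase fusion; 0% = DMSO wells and 100% = positive control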
# Gli-Sufu block – Gli-Sufu pathway antagonists, primary screen, luciferase luminescence, Sufu-KO-LIGHT cells, uHTS; Sufu-KO-LIGHT fibroblasts, Gli luciferase reporter luminescence; inhibition, % at 5 µM; actives 0.74% (n = 340,000); AID 588413, 2011;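 active means inhibition above about 55%, limit read from the data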;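 further: 0% = DMSO-treated cells and 100% = wells with medium but no cells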
# Jurkat NFkB conf – PMA/ionomycin-induced NF-kB reporter inhibitors, Jurkat retest, confirmation, T-cell NF-kB inhibitor project, cell-based, luminescence, single concentration; Jurkat NF-kB luciferase, 16 h; actives 27% (n = 2,700); inhibition, % at 4 µM; shares compounds with Jurkat NFkB inh;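 active means inhibition reaching about 45% at 4 µM in either replicate, limit read from the data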;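 further: plate controls were PMA/ionomycin stimulated DMSO wells for no effect and unstimulated DMSO wells for full effect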
# Active calls of the source: *; u = inconclusive; x = no result shown.
SMILES,Jurkat NFkB inh,Mdm2-MdmX inh,KLF5 inhibitor,697 NFkB inh,aSyn 5UTR inh,Gli-Sufu block,Jurkat NFkB conf
O=C(CSc1nnc(-c2ccc(O)cc2)o1)NNC(=O)c1ccncc1,-1,3,-11,2,-1,0,x
O=C(COC(=O)CCC1CCCC1)Nc1ccc(F)cc1,3,-10,x,13,x,6,x
COCCCNc1nc(N)c([N+](=O)[O-])c(NCc2ccccc2)n1,-3,26,-4,5,u,4,x
Cc1noc(C)c1COc1ccc(C(=O)NNC(=O)c2ccccc2)cc1,63*,40,x,-33,-34,-8,30
C=CCn1c(=O)[nH]c2cc(C(=O)N3CC=C(c4ccccc4)CC3)ccc2c1=O,-4,-7,0,-11,8,-18,x
O=[N+]([O-])c1ccc(N/N=C/c2ccccc2O)cc1,61*,-30,-165,-33,-165,22,-31
COc1cccc(OC)c1C(=O)N1CCNCC1,6,20,-55,5,-3,-6,x
CC(C)NC(=S)NNc1ncnc2sc3c(c12)CC(C)(C)OC3,0,5,x,-13,31,-4,x
CC(Oc1ccc(Cl)cc1Cl)C(=O)Nc1ccncc1 (stereo not given),51*,27,-3,-9,-10,4,36
Cn1c(C(=O)N2CCN(c3ccccc3)CC2)cc2cc(Cl)ccc21,-47,17,-16,-17,25,-3,x
Cc1onc(C(=O)N2CCN(Cc3ccccc3)CC2)c1[N+](=O)[O-],0,21,2,12,-26,11,x
COc1ccc(-c2nc(CN3CCN(Cc4ccccc4)CC3)c(C)o2)cc1,-2,-7,-24,-22,3,21,x
CCc1ccc(NC(=O)c2cnc(SC)nc2C)cc1,4,23,-17,-5,-93,-12,x
Cc1sc(NC(=O)CSC2=NCCS2)nc1-c1ccccc1,-20,30,-30,-27,-44,-1,x
Cc1cc(N2CCOCC2)nc(NCc2ccccc2)n1,20,23,-3,-31,-8,49,x
CCOC(=O)C1=C(COC(=O)c2ccc(Cl)nc2)NC(=O)NC1C (stereo not given),x,x,x,x,x,-2,x
CCN(CC)S(=O)(=O)c1ccc(O)c(NC(=O)c2cc(-c3cc(OC)c(OC)c(OC)c3)nc3ccccc23)c1,-15,18,-5,-9,8,-17,x
COc1ccccc1-n1c(C)c(C(=O)O)c2cc(OC)c3ccccc3c21,-13,-34,-44,-15,-4,-3,x
Cc1cc(=O)oc2cc(OCC(=O)Nc3nccs3)ccc12,-108,-5,-114,5,-51,-63,x
COc1ccccc1NS(=O)(=O)c1cc(NC(=O)Nc2cccc(C)c2)ccc1N1CCCCC1,4,-10,-18,-27,-8,11,x
O=C(/C=C/Nc1cccc([N+](=O)[O-])c1)c1cccs1,-158,-141,-100,-120,-279,-10,-79
Cc1c(Cl)cccc1NC(=O)Cc1ccc([N+](=O)[O-])cc1,-28,11,-13,13,-20,10,x
COc1cc(OC)c2c(-c3ccccc3)cc(=O)oc2c1C(CCN1CCOCC1)c1ccc(N(C)C)cc1 (stereo not given),x,11,x,-17,x,-9,x
COc1cc(CCC(=O)Nc2nnc(C)s2)cc(OC)c1OC,52*,49,46,-36,-53,-9,27
O=C(NC(=S)N1CCN(C/C=C/c2ccccc2)CC1)c1ccc(Cl)nc1,8,30,-8,-8,-1,-29,x
CCN(CC)C(=O)COc1ccc(/C(C)=N/Nc2ncc(Cl)cc2Cl)cc1,3,-7,-84,8,-29,0,x
Nc1nc(SCn2nnc3ccccc3c2=O)n[nH]1,-18,1,-41,12,2,-1,x
COc1ccc(OC)c(NC(=O)NNC(=O)COc2ccc(F)cc2F)c1,-1,9,2,1,16,-2,x
CCn1c(O)c(/C=C2\C=Nc3ccccc32)sc1=Nc1ccc(C)cc1,62*,12,-18,-1,22,-2,2

# Screening data (PubChem)
